# Compound activity: PubChem, Broad Institute
# Not all results are given here.
# aSyn 5UTR act = Activators via SNCA 5'UTR binding, MLPCN | activity score, % (tested at 7.5 µM), hits read low | 300,000 compounds, 7.1% hits | alpha-synuclein 5'UTR reporter, activators screen; in the data active = activity score below about -60%
# The depositor's hits bear a star.
SMILES,aSyn 5UTR act
O=C(Nc1cccc(-c2csc(Nc3ccc(Cl)cc3)n2)c1)c1cccc(C(F)(F)F)c1,-71*
COCCCNC(=O)Nc1ccc(Br)cc1Cl,-72*
CC(=O)c1ccc(N2CCN(c3ncccn3)CC2)cc1,-125*
CCCCOC(=O)Nc1ccc2c(C)cc(=O)oc2c1,-145*
O=[N+]([O-])c1cccc(-c2nnc(-c3ccccc3)o2)c1,68
O=C(Cc1ccccc1)N/N=C/c1ccc2c(c1)OCO2,-140*
CN1CCN(C(=O)/C=C/c2ccc([N+](=O)[O-])o2)CC1,-83*
CN1CCN(c2ccc(NC(=S)NC(=O)/C=C/c3ccco3)cc2)CC1,-147*
Cc1ccccc1OCC(=O)Nc1ccc2c(c1)OCO2,-140*
O=C(CSCc1c(F)cccc1F)Nc1ccccc1,-116*
Cn1cnc2cc(NC(=O)c3ccco3)ccc21,-71*
COc1ccc(C(=O)Nc2nc3ccccc3s2)cc1,67
Cc1nn(-c2ccccc2)c(/N=C/c2ccc(O)cc2)c1-c1ccccc1,-134*
O=S(=O)(c1ccccc1)N1CCN(c2nc3ccccc3s2)CC1,-83*
Cn1c(CN2CCCCC2)nc2cc(NC(=O)c3cccs3)ccc21,-68*
Cc1ccsc1C(=O)OCC(=O)Nc1sccc1C(N)=O,-130*
CCCSc1ccc(C(=O)Nc2ccc(F)cc2F)cn1,-87*
O=C(NC(=S)Nc1ccc(N2CCOCC2)cc1)c1ccccc1,-148*
O=c1oc2ccccc2cc1-c1nnc(NCc2ccco2)s1,-131*
Cc1nc(N)nc(N)c1CCCc1ccc(Cl)c(Cl)c1,92
O=C(Nc1nc2c(s1)CCc1ccccc1-2)c1cccs1,-110*
Cc1ccc(N=Cc2c(O)ccc3ccccc23)cc1F,-111*
O=C(Nc1cnc2ccccc2c1)c1ccco1,-95*
Fc1cccc(/C=N/Nc2cc(N3CCOCC3)ncn2)c1,-108*
Cc1cccc(SCC(=O)Nc2ccc3c(c2)OCCO3)c1,-117*
SMILES,aSyn 5UTR act
Cc1cccc(CSc2nnc(-c3ccco3)o2)c1,-64*
CC1CCCCC12NC(=O)N(CC(=O)NC(=O)Nc1ccc3c(c1)OCCO3)C2=O (stereo not drawn),-169*
Cn1cc(/C=C2\SC(=O)N(c3ccccc3)C2=O)c2ccccc21,-217*
O=C1C(Cl)=C(NCc2cccnc2)C(=O)c2ccccc21,-141*
O=[N+]([O-])c1nn(-c2ccc3c(c2)OCCO3)n(O)c1=NCCC1=CCCCC1,-139*
CC[n+]1c(/C=C2\Sc3ccccc3N2C)ccc2cccc(C)c21,116
COc1cc2c(cc1NC(=O)Nc1ccc(F)cc1)oc1ccccc12,-95*
CC(CNC(=O)c1ccc(OC2CCN(Cc3ccccn3)CC2)cc1)c1ccccc1 (stereo not drawn),-97*
O=C(Nc1ccc([N+](=O)[O-])cc1)C(Cc1ccccc1)N1C(=O)c2cccc3cccc(c23)C1=O (stereo not drawn),56
O=C(Nc1cccc(O)c1)c1cc(-c2ccc3c(c2)OCO3)on1,69
CSC(=CC(=O)c1ccccc1)SC,-77*
O=C(CCSc1ccccc1)N1CCCC1,-80*
CCOc1ccc2c(c1)c(N=Nc1cccc(C(=O)O)c1)c(O)n2C,-179*
O=C(c1ccccc1)c1ccc(N2CCCC2)cc1,-109*
OCCN=c1cc(-c2ccccc2)oc2ccc(Cl)cc12,-199*
COc1cc(NC(=O)c2ccccc2Cl)ccc1NC(=O)c1ccco1,-195*
COc1ccc(-c2nc3ccc([N+](=O)[O-])cc3[nH]2)cc1,-63*
COC(=O)c1cccc(NC(=O)C2COc3ccccc3O2)c1 (stereo not drawn),-137*
Cc1cc2ncn(C(=O)N3CCC(C)CC3)c2cc1C,-67*
COc1nccnc1NS(=O)(=O)c1ccc(NCc2cc(Br)ccc2O)cc1,-83*
CCn1c(C)c(/C=N/Nc2nc3ccccc3s2)c2ccccc21,-170*
CCn1c(C)nc2cc(C(=O)N/N=C(\C)c3ccccc3O)ccc21,-143*
N=c1c(S(=O)(=O)c2ccc(Br)cc2)cc2c(=O)n3ccccc3nc2n1C1CCCC1,50
COc1ccc(C(=O)/C=C2/C(=O)Nc3ccccc32)cc1,-99*
O=C1CN(C(=O)OCc2ccccc2)c2ccccc2N1,-89*
SMILES,aSyn 5UTR act
COCC(=O)Nc1c(C(=O)Nc2ccc3c(c2)OCCO3)oc2ccccc12,-72*
CC1CCCN(C(=S)Nc2ccc(Nc3ccccc3)cc2)C1 (stereo not drawn),-123*
Cc1ccc(Nc2nc3ccccc3[nH]2)nc1,-220*
CCC(=O)NC(c1ccco1)c1cc(Cl)c2cccnc2c1O (stereo not drawn),100
CSc1cccc(NC(=O)Nc2ccccc2)c1,-111*
Cc1ccc(NC(=O)c2ccc3c(c2)NC(=O)CS3)nc1,-93*
Cc1cc(C)n2nc(C(=O)Nc3nccs3)nc2n1,-112*
Cc1ccc(CSc2ncnc3c2cnn3-c2ccc(C)cc2)cc1,-93*
O=C(C[n+]1ccc(C(=O)N/N=C/c2ccc(OCc3ccccc3)cc2)cc1)c1ccccc1,-138*
COc1ccc(C(=O)Nc2nc3ccccc3s2)cc1OC,-212*
Cc1c(C(=O)Nc2nc3ccccc3[nH]2)cccc1[N+](=O)[O-],-167*
O=C(CSc1ncn(-c2ccccc2)n1)c1cccs1,-177*
O=C(c1ccccc1)c1nnc(-c2ccccc2F)o1,-104*
COc1ccccc1-c1nnc2n1N=C(c1ccc(O)c(O)c1)CS2,97
O=C(CNC(=O)c1ccccc1C(=O)O)c1ccccc1,-127*
S=c1nc(-c2ccccc2)oc2c1CCCC2,-144*
CCCC(=O)c1ccc(N2CCC(C)CC2)c(F)c1,-83*
CCc1ccc(OCC(=O)Nc2ccc(-c3nc4ccccc4o3)c(O)c2)cc1,-97*
O=C(CSc1ccc(Cl)cc1)Nc1cc(-c2nc3ncccc3o2)ccc1Cl,-74*
Cc1ccc(C(=O)N2CCc3ccccc32)o1,-94*
O=C(/C=C/c1cccc(F)c1)Nc1nccs1,-209*
COc1ccc2nc(NC(=O)CSc3nc4ccccc4o3)sc2c1,-153*
CC(=O)N(/N=C1\Sc2ccccc2C1=O)c1cccc(C)c1,-127*
CSc1ccc(/C=N/NC(=O)c2sccc2C)cc1,-89*
CCCCN(C)C(=O)c1cc2cc3ccc(OC)cc3nc2o1,-114*
SMILES,aSyn 5UTR act
COc1cc(NC(=O)C(C)C)ccc1NC(=O)c1ccco1,-92*
CC(=O)Nc1cccc(C(=O)/C=C/c2cccs2)c1,-117*
c1ccc(SCc2nc(-c3ccncc3)no2)cc1,-206*
Cc1ccc(/C=N/N2C(=O)c3ccccc3NC2c2ccc(C)cc2)cc1 (stereo not drawn),-84*
O=C(OCc1ccccc1)c1ccc2c(c1)-c1ccccc1C2=O,-194*
COc1ccc2nc(N3CCC(C)CC3)c(C#N)cc2c1,-175*
O=C(NCCO)c1ccc2c3n(nc2c1)-c1ccc(Cl)cc1CO3,-158*
CCOC(=O)C1CCCN(C(=O)c2cc3cc4ccc(OC)cc4nc3o2)C1 (stereo not drawn),-101*
O=C(Nc1nnc(-c2cccc(F)c2)s1)Nc1ccccc1F,-98*
Cc1nc(C(C)NC(=O)CCc2nnc(CCCc3ccccc3)o2)c(C)s1 (stereo not drawn),-174*
Cc1cc(NC(=O)c2cccnc2)ccc1Br,-147*
CCN(CC)C(=S)SCC(=O)c1ccc(Br)cc1,-110*
CCOc1cc(CNCCCN2CCOCC2)cc(Br)c1OCc1ccccc1Cl,96
CCCNC(=O)c1ccc2c(=O)c(O)c(-c3ccc(OC)cc3)[nH]c2c1,88
COc1ccc(-c2csc(-c3ccc(C(=O)O)cc3)n2)cc1,-160*
Cc1ccn2c(=O)nc(SCC(=O)c3ccccc3)nc2c1,-76*
O=C(Nc1ccc2c(c1)OCO2)C(=O)c1c[nH]c2ccccc12,-72*
